Experimental data published in PubChem BioAssay (NCATS).
Inconclusive results are not listed. A call without a number means that no potency is given here. The source made the active and inactive calls. The call rests on the fitted dose curve; in most records, active means well fitted curve in the direction sought with a large enough effect; inconclusive means small, poorly fitted or top-dose-only effect, or another doubt; inactive means no such curve, though single readings can be large; an effect the other way counts as inactive or inconclusive.

Tests used:
[1] = biological target: Metallo-beta-lactamase type 2 (Klebsiella pneumoniae) (UniProt C7C422); assay: qHTS to identify inhibitors of the New Delhi Metallo-beta-lactamase (NDM): assay validation screen against the NCATS LOPAC Collection (AID 1794843);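 further: nitrocefin turnover by NDM-1 measured as 485 nm absorbance at plateau; series mostly up to about 38 µM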
Metallo-beta-lactamase type 2 (Klebsiella pneumoniae), sequence (C7C422 whole entry, looked up): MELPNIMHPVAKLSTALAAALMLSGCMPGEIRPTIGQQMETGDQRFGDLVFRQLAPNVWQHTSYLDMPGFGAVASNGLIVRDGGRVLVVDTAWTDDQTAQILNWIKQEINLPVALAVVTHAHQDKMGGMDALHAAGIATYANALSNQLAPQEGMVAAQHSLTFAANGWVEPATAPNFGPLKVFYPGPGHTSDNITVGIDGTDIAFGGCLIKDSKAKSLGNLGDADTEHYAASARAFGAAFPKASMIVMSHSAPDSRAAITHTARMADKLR
In short: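 NDM-1 at 2 nM final in 50 mM HEPES pH 7.0 with 1 uM ZnSO4 and 0.01% Tween20 was preincubated with library compounds in DMSO. Nitrocefin (50 uM stock) was then added, and absorbance at 485 nm was read at the kinetic plateau.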

[2] = biological target: Glutathione peroxidase 1 (Homo sapiens) (UniProt P07203); assay: Primary qHTS Assay for Inhibitors of Recombinant Selenoprotein Glutathione Peroxidase 1 (GPX1) (AID 1845191); further: nearly all actives have a fitted effect of over 65% in size
Glutathione peroxidase 1 (Homo sapiens), sequence (P07203 whole entry, looked up): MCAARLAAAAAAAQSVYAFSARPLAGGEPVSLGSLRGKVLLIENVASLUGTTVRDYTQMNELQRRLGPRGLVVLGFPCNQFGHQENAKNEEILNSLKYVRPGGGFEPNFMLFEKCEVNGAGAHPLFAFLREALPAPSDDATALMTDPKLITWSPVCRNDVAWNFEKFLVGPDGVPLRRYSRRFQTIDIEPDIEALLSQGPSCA
In short: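 10 nM GPX1 + cpd, 30 min RT; start w/ 1 mM GSH, 0.5 mM cumene hydroperoxide, 0.5 mM NADPH, 100 nM GR, 0.01% BSA; buffer 50 mM Tris-HCl pH 7.5, 2 mM EDTA, 150 mM NaCl; Fl 340/450, 0 & 15 min.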

[3] = biological target: Phospholipid hydroperoxide glutathione peroxidase GPX4 (Homo sapiens) (UniProt P36969); assay: Primary qHTS Assay for Inhibitors of Recombinant Selenoprotein Glutathione Peroxidase 4 (GPX4) (AID 1845192); further: nearly all actives have a fitted effect of over 65% in size
Phospholipid hydroperoxide glutathione peroxidase GPX4 (Homo sapiens), sequence (P36969 whole entry, looked up): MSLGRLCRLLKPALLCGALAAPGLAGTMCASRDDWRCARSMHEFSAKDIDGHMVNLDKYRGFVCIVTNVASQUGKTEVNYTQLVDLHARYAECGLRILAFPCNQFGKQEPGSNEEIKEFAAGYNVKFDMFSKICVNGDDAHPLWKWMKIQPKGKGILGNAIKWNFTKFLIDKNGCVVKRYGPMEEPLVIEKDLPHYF
In short: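 NADPH consumption, followed by fluorescence at 340/450 nm between 0 and 15 min, reports GPX4 activity via coupled glutathione reductase (100 nM). Enzyme 200 nM was pre-exposed to compound 30 min; 0.5 mM cumene hydroperoxide and 1 mM GSH served as substrates.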

[4] = biological target: Nuclear receptor subfamily 1 group I member 3 (Homo sapiens) (UniProt Q14994); assay: Primary qHTS for antagonist of constitutive androstane receptor (CAR) against the NCATS DSHEA and TCM libraries (AID 1794836);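 further: HepG2 cells stably expressing hCAR with CYP2B6 luciferase reporter stimulated by CITCO; series mostly up to about 40 µM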
Nuclear receptor subfamily 1 group I member 3 (Homo sapiens), sequence (Q14994 whole entry, looked up): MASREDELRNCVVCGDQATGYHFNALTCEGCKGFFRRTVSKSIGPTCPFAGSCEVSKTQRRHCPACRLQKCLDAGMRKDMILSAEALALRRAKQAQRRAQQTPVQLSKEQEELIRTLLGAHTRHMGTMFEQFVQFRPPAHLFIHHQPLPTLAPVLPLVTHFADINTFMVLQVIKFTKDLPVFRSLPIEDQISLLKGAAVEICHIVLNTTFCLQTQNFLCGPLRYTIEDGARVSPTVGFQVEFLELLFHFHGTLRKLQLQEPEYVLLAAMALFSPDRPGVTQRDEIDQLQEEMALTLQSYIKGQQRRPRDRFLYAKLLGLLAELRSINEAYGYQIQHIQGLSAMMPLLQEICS
In short: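 Antagonist mode: CAR reporter luminescence (ONE-Glo) in HepG2-CYP2B6-hCAR cells stimulated with 48 uM CITCO (final) over 24 h at 37 C, compounds titrated; viability read first by CellTiter-Fluor fluorescence.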

[5] = Quantitative High-Throughput drug screen in 47 multiple myeloma cell lines against the NCATS MIPE library collection: FR4_PLB cell viability assay (AID 1918924; further: nearly all actives have a fitted effect of over 35% in size)
In short: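 Luminescent ATP measurement with CellTiter-Glo gives viability, scaled between DMSO-only wells (100%) and media-only wells (0%). Cells, 500 per well, faced library compounds for 48 hours at 37C.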

[6] = biological target: Luciferin 4-monooxygenase (Photinus pyralis) (UniProt P08659); assay: Primary firefly luciferase (FLuc) qHTS assay for identification of artifact compounds. (AID 1845220); conditions: outcome: dose series up to 54.1 µM unless noted; further: series mostly up to about 54 µM; nearly all actives have a fitted effect of over 60% in size
In short: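 FLuc 10 nM; luciferin 10 uM; ATP 10 uM; Tris-acetate pH 7.6, Mg-acetate 10 mM; 15 min RT preincubation; 5 min reaction; luminescence.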

[7] = Primary fluorescence-based thiol-reactive (MSTI) qHTS assay for identification of artifact compounds. (AID 1845221);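 further: series mostly up to about 54 µM; thiol-reactive compounds lower the probe fluorescence signal; nearly all actives have a fitted effect of over 65% in size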
In short: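 Reactivity toward the thiol probe MSTI (4 uM) is scored by fluorescence at Ex/Em 525/598 nm after 1 h at room temperature. Acetyl-MSTI and MSTI define the activity scale.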

[8] = Primary redox qHTS assay for identification of artifact compounds. (AID 1845223)
In short: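 Amplex Red (25 uM) and HRP (250 mU/mL) in HBSS, with compounds for 15 min, then 250 uM DTT for 30 min, room temperature, dark. Fluorescence 525/598 nm read; normalized to DMSO and 10 uM DA3003; Hill fit.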

[9] = test system: Nanoluciferase (engineered Oplophorus gracilirostris luciferase); assay: Primary Nanoluciferase (NLuc) qHTS assay for identification of artifact compounds. (AID 1845222);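 further: NLuc secreted into diluted conditioned medium of S16 cells; series mostly up to about 54 µM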
In short: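 NLuc from S16 cell medium (1:55) plus test compounds, 15 min, room temperature. Luminescence after Nano-Glo (1:100) addition, 5 min.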

[10] = NCATS anti-infectives library activity on HEK293 viability as a counter-qHTS vs the C. elegans viability qHTS (AID 1745854);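 further: HEK293 cells exposed to compounds for 24 hr before the viability read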
In short: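 HEK293 cells (1,500/well) exposed 24 hr at 37C to 1:5 titrations, up to 41.7 uM final; counter-screen to a C. elegans viability qHTS. Viability by CellTiter-Glo luminescence after 10 min at room temperature; digitonin as control.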

CCCCCN(C)CCC(O)(P(=O)(O)O)P(=O)(O)O
outcome [1]: inactive | Potency [2]: inactive | Potency [3]: inactive

O=C(O)CCCC[C@@H]1SC[C@@H]2NC(=O)N[C@@H]21
outcome [4]: inactive

O=C(CCCN1CCC2(CC1)C(=O)NCN2c1ccccc1)c1ccc(F)cc1
outcome [1]: inactive | Potency [2]: inactive | Potency [3]: inactive

NC(=O)c1cc([N+](=O)[O-])cc([N+](=O)[O-])c1
Potency [2]: inactive | Potency [3]: inactive

CCC1(c2ccc(N)cc2)CCC(=O)NC1=O (stereo unspecified)
outcome [1]: inactive | Potency [2]: inactive | Potency [3]: inactive | Potency [5]: inactive

COP(=S)(OC)Oc1ccc(S(=O)(=O)N(C)C)cc1
Potency [2]: inactive | Potency [3]: inactive

COC1CC(=C(c2cccs2)c2cccs2)C[N+](C)(C)C1 (stereo unspecified)
Potency [2]: inactive | Potency [3]: inactive

COc1cccc2c1C(=O)c1c(O)c3c(c(O)c1C2=O)C[C@@](O)(C(=O)CO)CC3OC1CC(N2CCOC(OC)C2)C(O)C(C)O1 (stereo partly specified)
Potency [2]: inactive

Cc1ncsc1CCCl
outcome [1]: inactive | Potency [2]: inactive | Potency [3]: inactive

CC(C)=CCC[C@@](C)(O)[C@H]1CC=C(C)CC1
outcome [4]: inactive

O=C1OC(c2ccc(O)c(S(=O)(=O)O)c2)(c2ccc(O)c(S(=O)(=O)O)c2)c2c(Br)c(Br)c(Br)c(Br)c21
Potency [2]: inactive

CC(C)[C@H]1C(=O)N2CCC[C@H]2[C@]2(O)O[C@](NC(=O)[C@@H]3C[C@@H]4c5cccc6[nH]cc(c56)C[C@H]4N(C)C3)(C(C)C)C(=O)N12
Potency [2]: inactive

O=P1(N(CCCl)CCCl)NCCCO1 (stereo unspecified)
outcome [1]: inactive | Potency [2]: inactive | Potency [3]: inactive | Potency [5]: inactive

CC(C)c1cccc(C(C)C)c1O
outcome [1]: inactive | Potency [2]: inactive | Potency [3]: inactive | Potency [5]: inactive

CC(C)(C)NCC(O)c1cc(Cl)c(N)c(C(F)(F)F)c1 (stereo unspecified)
Potency [2]: inactive | Potency [3]: inactive

NCCc1ccc(O)cc1
outcome [1]: inactive | Potency [2]: inactive | Potency [3]: inactive

NNC(=O)c1ccncc1
outcome [4]: inactive

CN1C(=O)CCS(=O)(=O)C1c1ccc(Cl)cc1 (stereo unspecified)
outcome [1]: inactive | Potency [2]: inactive | Potency [3]: inactive

CCCCCCCCCCCCCCCC(=O)O
outcome [4]: inactive

O=C(O)c1cc(O)c(O)c(O)c1
outcome [4]: inactive

Nc1ccc(C(=O)O)cc1
outcome [4]: inactive

CN1C[C@H](C(=O)N[C@]2(C)O[C@@]3(O)[C@@H]4CCCN4C(=O)[C@H](Cc4ccccc4)N3C2=O)C=C2c3cccc4[nH]cc(c34)C[C@H]21
Potency [2]: inactive

COc1c2c(cc3c1OCO3)CCN(C)C2
Potency [2]: inactive | Potency [3]: inactive

Cc1ccc(C(C)C)c(O)c1
outcome [4]: inactive

CC(NC(C)(C)C)C(=O)c1cccc(Cl)c1 (stereo unspecified)
outcome [1]: inactive | Potency [2]: inactive | Potency [3]: inactive | outcome [6]: inactive | outcome [7]: inactive | outcome [8]: inactive | Potency [5]: inactive

COc1ccc2c(c1OC)C(=O)O[C@H]2[C@@H]1c2cc3c(cc2CCN1C)OCO3
outcome [1]: inactive | Potency [2]: inactive | Potency [3]: inactive

CCc1cc2c(s1)-n1c(C)nnc1CN=C2c1ccccc1Cl
Potency [2]: inactive | Potency [3]: inactive

C[C@]12CC[C@H]3[C@@H](CCC4=CC(=O)CC[C@@H]43)[C@@H]1CC[C@@H]2OC(=O)CCC1CCCCC1
Potency [2]: inactive

COP(=S)(OC)Oc1cc(Cl)c(Cl)cc1Cl
Potency [2]: inactive | Potency [3]: inactive

CC(C)N(CCC(C(N)=O)(c1ccccc1)c1ccccn1)C(C)C (stereo unspecified)
outcome [1]: inactive | Potency [2]: inactive | Potency [3]: inactive | outcome [6]: inactive | outcome [9]: inactive | outcome [8]: inactive

CC(C)(C)NCC(O)c1ccccc1Cl (stereo unspecified)
outcome [10]: inactive | outcome [1]: inactive | Potency [2]: inactive | Potency [3]: inactive

O=c1[nH]oc2c1CCNC2
outcome [1]: inactive | Potency [2]: inactive | Potency [3]: inactive

Nc1ccccc1
Potency [2]: inactive | Potency [3]: inactive

O=c1oc2ccccc2c(O)c1Cc1c(O)c2ccccc2oc1=O
Potency [2]: inactive | Potency [3]: inactive

C=CCc1ccc(O)c(OC)c1
outcome [4]: inactive
